Among the data in PubChem BioAssay (NCI) are growth inhibition values, retold here.

Assay [1] is described as follows: NCI Yeast Anticancer Drug Screen. Data for the rad50 strain (AID 155).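 Further: 0% = growth of vehicle-only cultures of the same strain.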 To be noted: S. cerevisiae rad50 strain growth inhibition, stronger effect = higher value. The method in brief: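 Readout: growth inhibition relative to vehicle-treated cultures. Compound exposure was carried out in a genetically defined yeast strain deficient in DNA damage repair.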
Assay [2] can be described thus: NCI Yeast Anticancer Drug Screen. Data for the mec2-1 strain (AID 157). To be noted: S. cerevisiae mec2-1 strain, stronger effect = higher value. Put shortly:
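Readout is yeast growth inhibition, normalised to vehicle-treated controls, in the mec2-1 strain exposed to compound.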

The nature of assay [3]: NCI Yeast Anticancer Drug Screen. Data for the sgs1 mgt1 strain (AID 161).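 Further: 0% = growth of cultures given vehicle only.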 The settings on record: S. cerevisiae sgs1 mgt1 strain, stronger effect = higher value. Put shortly:
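Percent growth inhibition was derived by comparing compound-exposed mutant yeast with vehicle-exposed cultures. The strain carries alterations in DNA damage repair.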

Assay [4] in a line: NCI Yeast Anticancer Drug Screen. Data for the cln2 rad14 strain (AID 165).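 Further: 0% = growth equal to vehicle treated cultures.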 To be noted: S. cerevisiae cln2 rad14 strain, stronger effect = higher value. Put shortly: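 Relative to vehicle controls, growth inhibition of compound-treated cln2 rad14 yeast was recorded.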
Assay [5] in a line: NCI Yeast Anticancer Drug Screen. Data for the bub3 strain (AID 167). The settings on record: S. cerevisiae bub3 mutant strain, stronger effect = higher value. Put shortly: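 Readout: yeast growth inhibition, expressed relative to vehicle-only wells. The test organism is a mutant strain from a panel with lesions in DNA repair or checkpoint genes.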
Assay [6] in a line: NCI Yeast Anticancer Drug Screen. Data for the mlh1 rad18 strain (AID 175). The settings on record: S. cerevisiae mlh1 rad18 strain growth inhibition, stronger effect = higher value. Put shortly: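 Test agents were incubated with a yeast strain of defined genotype (DNA damage repair defect). Inhibition of growth was derived by comparison with vehicle-exposed cultures.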
[7] abbreviates: at 5.0 µM (retest, dose inferred, filed as 0.5).
Where [8] appears, read: at 50.0 µM (retest, dose inferred, filed as 5.0).

Where “and” joins values, the source holds several entries; their conditions need not be identical. Equal entries are not always repeated. Compounds without any hit were thinned out: in the full panel of roughly 79,000, 15% have a hit. Some compounds were tested as several samples or in several runs, with calls that do not always agree. Calls of active or inactive are those of the source. No stated cut-off is given here; in the data, active means growth inhibition above about 70%; inactive means the rest.

Turning to `N=P(c1ccccc1)(c1ccccc1)c1ccccc1.[O]=[Cr](=[O])([OH])[O][Cr](=[O])(=[O])[OH]`, the growth inhibition in assay [1] (setting [7]) is 9% (inactive); in assay [1] (setting [8]), 80% (active); in assay [1] (at 50.0 µM) it was 71.3% (active); in assay [2] (setting [7]), 5% (inactive); in assay [2] (setting [8]), 76% (active); in assay [2] (at 50.0 µM), 26.4% (inactive). Moreover, the growth inhibition in assay [3] (setting [7]) was 16% (inactive); in assay [3] (setting [8]), 91% (active); in assay [3] (at 50.0 µM), 37.3% (inactive); in assay [4] (setting [7]), -4% (inactive); in assay [4] (setting [8]), 50% (inactive); in assay [4] (at 50.0 µM) it was 8.95% (inactive). Also, the growth inhibition was -4% (inactive) in assay [5] (setting [7]); 81% (active) in assay [5] (setting [8]); 11.2% (inactive) in assay [5] (at 50.0 µM); 4% (inactive) in assay [6] (setting [7]); 57% (inactive) in assay [6] (setting [8]); 53.2% (inactive) in assay [6] (at 50.0 µM).

Turning to `Cc1ccc(C(=O)OC(C(=O)O)C(OC(=O)c2ccc(C)cc2)C(=O)O)cc1` (configuration not stated) (tested in a mixture with another compound), the growth inhibition is 15% (inactive) in assay [1] (setting [7]); 79% (active) in assay [1] (setting [8]); 6.35% (inactive) and 92.2% (active) in assay [1] (at 50.0 µM); -7% (inactive) in assay [2] (setting [7]); 61% (inactive) in assay [2] (setting [8]); 9% (inactive) and 93.7% (active) in assay [2] (at 50.0 µM). The growth inhibition in assay [3] (setting [7]) is 28% (inactive); in assay [3] (setting [8]), 70% (active); in assay [3] (at 50.0 µM), 21.2% (inactive) and 93.8% (active); in assay [4] (setting [7]), 34% (inactive); in assay [4] (setting [8]), 77% (active); in assay [4] (at 50.0 µM), -1.75% (inactive) and 91.3% (active). Moreover, the growth inhibition is -10% (inactive) in assay [5] (setting [7]); 88% (active) in assay [5] (setting [8]); 23.3% (inactive) and 93% (active) in assay [5] (at 50.0 µM); 19% (inactive) in assay [6] (setting [7]); 86% (active) in assay [6] (setting [8]); 12.3% (inactive) and 92.5% (active) in assay [6] (at 50.0 µM).

Turning to `COC(=O)CC1(C(=O)O)CC2(Cl)C(Cl)=C(Cl)C1(Cl)C2(Cl)Cl` (configuration not stated), the growth inhibition was 4% (inactive) in assay [1] (setting [7]); 30% (inactive) in assay [1] (setting [8]); 65.9% (inactive) in assay [1] (at 50.0 µM); 10% (inactive) in assay [2] (setting [7]); 52% (inactive) in assay [2] (setting [8]); 47.4% (inactive) in assay [2] (at 50.0 µM). The growth inhibition in assay [3] (setting [7]) was 6% (inactive); in assay [3] (setting [8]), 49% (inactive); in assay [3] (at 50.0 µM), 75% (active); in assay [4] (setting [7]), 17% (inactive); in assay [4] (setting [8]), 56% (inactive); in assay [4] (at 50.0 µM) it was 83.5% (active). The growth inhibition in assay [5] (setting [7]) was 1% (inactive); in assay [5] (setting [8]), 41% (inactive); in assay [5] (at 50.0 µM), 36.8% (inactive); in assay [6] (setting [7]), 7% (inactive); in assay [6] (setting [8]) it was 57% (inactive); in assay [6] (at 50.0 µM), 61.4% (inactive).

For `Cc1nc2c(Br)cc(Br)cc2c(=O)n1-c1ccccc1N`, the growth inhibition in assay [1] (setting [7]) is 19% (inactive); in assay [1] (setting [8]), 22% (inactive); in assay [1] (at 50.0 µM) it was 63% (inactive); in assay [2] (setting [7]) it was 15% (inactive); in assay [2] (setting [8]), 17% (inactive); in assay [2] (at 50.0 µM) it was 9.45% (inactive). Further, the growth inhibition in assay [3] (setting [7]) was 13% (inactive); in assay [3] (setting [8]) it was 24% (inactive); in assay [3] (at 50.0 µM), 63.8% (inactive); in assay [4] (setting [7]), 18% (inactive); in assay [4] (setting [8]) it was 37% (inactive); in assay [4] (at 50.0 µM), 19.4% (inactive). In addition, the growth inhibition was 3% (inactive) in assay [5] (setting [7]); 4% (inactive) in assay [5] (setting [8]); 70.2% (active) in assay [5] (at 50.0 µM); 37% (inactive) in assay [6] (setting [7]); 34% (inactive) in assay [6] (setting [8]); 46.2% (inactive) in assay [6] (at 50.0 µM).

In the case of `COC1C(C)OC(OC2CC(C)(O)Cc3cc4c(c(O)c32)C(=O)c2c(O)cc3c(c2C4=O)OC2OC3(C)C(O)C(N(C)C)C2O)C(OC)C1(C)OC` (configuration not stated), the growth inhibition in assay [1] (setting [7]) is 69% (inactive); in assay [1] (setting [8]) it was 96% (active); in assay [1] (at 50.0 µM), 89.5% (active); in assay [2] (setting [7]), 75% (active); in assay [2] (setting [8]) it was 99% (active); in assay [2] (at 50.0 µM) it was 93% (active). The growth inhibition in assay [3] (setting [7]) is 76% (active); in assay [3] (setting [8]) it was 97% (active); in assay [3] (at 50.0 µM) it was 91% (active); in assay [4] (setting [7]) it was 58% (inactive); in assay [4] (setting [8]), 91% (active); in assay [4] (at 50.0 µM) it was 88% (active). The growth inhibition was 77% (active) in assay [5] (setting [7]); 94% (active) in assay [5] (setting [8]); 91.5% (active) in assay [5] (at 50.0 µM); 83% (active) in assay [6] (setting [7]); 98% (active) in assay [6] (setting [8]); 90% (active) in assay [6] (at 50.0 µM).

As for `O=C1C(Cl)=C(Cl)C(=O)N1c1ccc(F)cc1`, the growth inhibition in assay [1] (setting [7]) is 53% (inactive); in assay [1] (setting [8]) it was 99% (active); in assay [1] (at 50.0 µM), 52% (inactive); in assay [2] (setting [7]) it was 42% (inactive); in assay [2] (setting [8]), 100% (active); in assay [2] (at 50.0 µM), 28.8% (inactive). Besides, the growth inhibition in assay [3] (setting [7]) is 28% (inactive); in assay [3] (setting [8]) it was 100% (active); in assay [3] (at 50.0 µM), 88.3% (active); in assay [4] (setting [7]), 24% (inactive); in assay [4] (setting [8]), 99% (active); in assay [4] (at 50.0 µM), 89.2% (active). The growth inhibition in assay [5] (setting [7]) was 35% (inactive); in assay [5] (setting [8]), 99% (active); in assay [5] (at 50.0 µM), 90.8% (active); in assay [6] (setting [7]), 45% (inactive); in assay [6] (setting [8]), 100% (active); in assay [6] (at 50.0 µM) it was 48.1% (inactive).

In the case of `CC(C)(C)OC(=O)NC(CSC(c1ccccc1)(c1ccccc1)c1cccs1)C(=O)O` (configuration not stated), the growth inhibition is 7% (inactive) in assay [1] (setting [7]); 97% (active) in assay [1] (setting [8]); 95.7% (active) in assay [1] (at 50.0 µM); 17% (inactive) in assay [2] (setting [7]); 99% (active) in assay [2] (setting [8]); 69.2% (inactive) in assay [2] (at 50.0 µM). In addition, the growth inhibition in assay [3] (setting [7]) is 7% (inactive); in assay [3] (setting [8]) it was 99% (active); in assay [3] (at 50.0 µM), 96.5% (active); in assay [4] (setting [7]) it was 23% (inactive); in assay [4] (setting [8]), 99% (active); in assay [4] (at 50.0 µM) it was 78.8% (active). Besides, the growth inhibition in assay [5] (setting [7]) was 9% (inactive); in assay [5] (setting [8]) it was 99% (active); in assay [5] (at 50.0 µM), 14.2% (inactive); in assay [6] (setting [7]) it was 12% (inactive); in assay [6] (setting [8]), 99% (active); in assay [6] (at 50.0 µM), 83.2% (active).

As for `C=Cc1c2ccccc2cc2ccccc12`, the growth inhibition in assay [1] (setting [7]) is 44% (inactive); in assay [1] (setting [8]), 82% (active); in assay [1] (at 50.0 µM), 86.2% (active); in assay [2] (setting [7]), 42% (inactive); in assay [2] (setting [8]), 82% (active); in assay [2] (at 50.0 µM), 75.2% (active). Further, the growth inhibition in assay [3] (setting [7]) was 26% (inactive); in assay [3] (setting [8]), 31% (inactive); in assay [3] (at 50.0 µM) it was 83.3% (active); in assay [4] (setting [7]) it was 44% (inactive); in assay [4] (setting [8]), 60% (inactive); in assay [4] (at 50.0 µM), 77% (active). The growth inhibition in assay [5] (setting [7]) was 50% (inactive); in assay [5] (setting [8]), 36% (inactive); in assay [5] (at 50.0 µM), 81.2% (active); in assay [6] (setting [7]), 34% (inactive); in assay [6] (setting [8]) it was 74% (active); in assay [6] (at 50.0 µM), 75% (active).

On to `CCOP(=S)(OCC)OC(c1ccc(Cl)cc1)c1ccc(Cl)cc1`, for which the growth inhibition was 3% (inactive) in assay [1] (setting [7]); -11% (inactive) in assay [1] (setting [8]); 12.8% (inactive) in assay [1] (at 50.0 µM); 0% (inactive) in assay [2] (setting [7]); -7% (inactive) in assay [2] (setting [8]); 6.2% (inactive) in assay [2] (at 50.0 µM). Moreover, the growth inhibition was 7% (inactive) in assay [3] (setting [7]); -20% (inactive) in assay [3] (setting [8]); 0.25% (inactive) in assay [3] (at 50.0 µM); 6% (inactive) in assay [4] (setting [7]); -29% (inactive) in assay [4] (setting [8]); 15.8% (inactive) in assay [4] (at 50.0 µM). The growth inhibition in assay [5] (setting [7]) was 11% (inactive); in assay [5] (setting [8]), 18% (inactive); in assay [5] (at 50.0 µM) it was 49.6% (inactive); in assay [6] (setting [7]), -1% (inactive); in assay [6] (setting [8]), -11% (inactive); in assay [6] (at 50.0 µM), 11.6% (inactive).
